Experimental data published in paper PMC7862700, “An all-to-all approach to the identification of sequence-specific readers for epigenetic DNA modifications on cytosine”.

How the values were obtained:
Experiment in all cases: DAPPL (digital affinity profiling via proximity ligation, sequencing); 10 mM Tris-HCl pH 7.5, 50 mM NaCl, 1 mM DTT, 4% glycerol, room temperature, 30 min; GST-TFs on glutathione beads, 16-mer random dsDNA library, 0.1% formaldehyde crosslink after washing; high values mean tight binding
Conditions in all cases: protein: recombinant; tags: N-terminal GST; dsDNA, one strand shown
FLI1 = target: T1, FLI1 (Homo sapiens, UniProt Q01543 1-452)
T1 sequence: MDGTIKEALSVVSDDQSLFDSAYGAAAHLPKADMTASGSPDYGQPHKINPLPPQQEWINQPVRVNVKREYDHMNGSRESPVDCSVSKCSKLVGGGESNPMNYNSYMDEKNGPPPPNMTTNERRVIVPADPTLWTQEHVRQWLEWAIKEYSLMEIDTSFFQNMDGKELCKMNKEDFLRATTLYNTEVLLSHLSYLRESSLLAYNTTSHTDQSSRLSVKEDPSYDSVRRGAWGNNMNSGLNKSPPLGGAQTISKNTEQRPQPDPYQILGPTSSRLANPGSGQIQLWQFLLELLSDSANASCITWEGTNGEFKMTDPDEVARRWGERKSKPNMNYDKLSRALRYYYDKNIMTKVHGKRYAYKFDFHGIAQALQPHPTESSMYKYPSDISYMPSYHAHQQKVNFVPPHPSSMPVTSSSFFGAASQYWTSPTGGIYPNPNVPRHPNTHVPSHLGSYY
Method in brief: (§1)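 After expression in yeast as GST fusions, human transcription factors were bound to glutathione beads, DNA-barcoded and mixed with a tag-only sample. The pools were incubated with 200 nmole of a 16-mer random double-stranded DNA library in Tris/NaCl/DTT/glycerol buffer (30 min, room temperature), washed and crosslinked with 0.1% formaldehyde. Proximity ligation with BsaI/T4 ligase ran for 1 h at 37 °C, before PCR amplification and sequencing on an Illumina NextSeq500. Binding signal is a hexamer's read frequency for a factor divided by its frequency for the tag-only sample.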

ELK1 = target: T2, ELK1 (Homo sapiens, UniProt P19419 1-428)
T2 sequence: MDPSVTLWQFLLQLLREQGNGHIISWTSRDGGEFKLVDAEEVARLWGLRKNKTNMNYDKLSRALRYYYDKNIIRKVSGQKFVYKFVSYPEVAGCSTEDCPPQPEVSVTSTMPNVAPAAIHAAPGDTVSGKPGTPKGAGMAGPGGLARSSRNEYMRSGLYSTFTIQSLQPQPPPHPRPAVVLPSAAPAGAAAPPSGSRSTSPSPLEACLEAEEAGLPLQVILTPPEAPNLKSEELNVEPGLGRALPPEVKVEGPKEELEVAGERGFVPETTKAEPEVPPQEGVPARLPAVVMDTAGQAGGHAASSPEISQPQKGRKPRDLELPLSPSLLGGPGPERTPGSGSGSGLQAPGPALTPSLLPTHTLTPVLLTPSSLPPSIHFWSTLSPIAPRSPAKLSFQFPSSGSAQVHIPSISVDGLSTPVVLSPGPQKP
Method in brief: as §1

GABPA = target: T3, GABPA (Homo sapiens, UniProt Q06546 1-454)
T3 sequence: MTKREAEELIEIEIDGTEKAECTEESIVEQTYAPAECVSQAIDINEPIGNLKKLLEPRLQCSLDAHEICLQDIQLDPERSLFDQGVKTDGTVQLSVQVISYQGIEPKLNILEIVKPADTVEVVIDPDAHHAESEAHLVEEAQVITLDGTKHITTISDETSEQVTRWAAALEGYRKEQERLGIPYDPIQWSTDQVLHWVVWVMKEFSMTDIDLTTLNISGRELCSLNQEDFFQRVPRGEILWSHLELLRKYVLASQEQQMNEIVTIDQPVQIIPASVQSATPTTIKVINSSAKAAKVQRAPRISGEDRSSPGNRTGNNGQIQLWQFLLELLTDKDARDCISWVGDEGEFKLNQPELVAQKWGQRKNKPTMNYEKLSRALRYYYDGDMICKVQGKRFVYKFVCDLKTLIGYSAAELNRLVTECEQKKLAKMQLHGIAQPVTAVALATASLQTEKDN
Method in brief: as §1

ERG = target: T4, ERG (Homo sapiens, UniProt P11308 1-479)
T4 sequence: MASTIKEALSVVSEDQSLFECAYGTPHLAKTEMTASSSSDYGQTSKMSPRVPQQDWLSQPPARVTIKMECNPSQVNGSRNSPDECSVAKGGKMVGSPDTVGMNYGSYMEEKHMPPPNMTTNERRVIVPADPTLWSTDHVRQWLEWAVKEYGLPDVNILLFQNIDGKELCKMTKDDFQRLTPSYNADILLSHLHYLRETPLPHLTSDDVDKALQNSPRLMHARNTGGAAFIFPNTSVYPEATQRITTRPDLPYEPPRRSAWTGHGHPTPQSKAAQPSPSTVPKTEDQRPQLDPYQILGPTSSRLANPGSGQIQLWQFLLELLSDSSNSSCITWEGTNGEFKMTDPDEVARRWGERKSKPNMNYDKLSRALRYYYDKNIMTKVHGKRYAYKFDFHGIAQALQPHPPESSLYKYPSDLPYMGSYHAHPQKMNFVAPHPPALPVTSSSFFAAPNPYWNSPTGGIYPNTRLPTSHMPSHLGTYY
Method in brief: as §1

ELF1 = ELF1 (Homo sapiens, UniProt P32519 1-619)
Method in brief: as §1

EHF = target: T5, EHF (Homo sapiens, UniProt Q9NZC4 1-300)
T5 sequence: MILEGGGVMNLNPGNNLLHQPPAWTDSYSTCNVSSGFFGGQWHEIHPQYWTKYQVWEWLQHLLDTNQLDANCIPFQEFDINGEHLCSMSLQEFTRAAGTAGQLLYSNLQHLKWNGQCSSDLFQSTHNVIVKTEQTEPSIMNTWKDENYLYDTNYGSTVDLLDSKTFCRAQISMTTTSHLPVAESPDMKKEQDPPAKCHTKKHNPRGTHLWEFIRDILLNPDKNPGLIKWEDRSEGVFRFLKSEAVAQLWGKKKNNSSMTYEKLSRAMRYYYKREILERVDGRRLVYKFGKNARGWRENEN
Method in brief: as §1

SPI1 = SPI1 (Homo sapiens, UniProt P17947 1-270)
Method in brief: as §1

SPIB = SPIB (Homo sapiens, UniProt Q01892 1-262)
Method in brief: as §1

ELK3 = target: T6, ELK3 (Homo sapiens, UniProt P41970 1-407)
T6 sequence: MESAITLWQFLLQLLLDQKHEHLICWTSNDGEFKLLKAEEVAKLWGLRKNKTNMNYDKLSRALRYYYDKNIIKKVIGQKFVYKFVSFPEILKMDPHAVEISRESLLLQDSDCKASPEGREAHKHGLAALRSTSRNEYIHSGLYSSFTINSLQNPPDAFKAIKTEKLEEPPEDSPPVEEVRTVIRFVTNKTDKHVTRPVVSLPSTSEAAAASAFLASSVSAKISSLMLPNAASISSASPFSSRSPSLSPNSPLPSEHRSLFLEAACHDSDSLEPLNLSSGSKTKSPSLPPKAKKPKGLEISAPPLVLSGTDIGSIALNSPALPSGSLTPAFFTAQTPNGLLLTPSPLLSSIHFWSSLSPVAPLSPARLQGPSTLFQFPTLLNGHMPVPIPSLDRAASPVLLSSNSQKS
Method in brief: as §1

FEV = target: T7, FEV (Homo sapiens, UniProt Q99581 1-238)
T7 sequence: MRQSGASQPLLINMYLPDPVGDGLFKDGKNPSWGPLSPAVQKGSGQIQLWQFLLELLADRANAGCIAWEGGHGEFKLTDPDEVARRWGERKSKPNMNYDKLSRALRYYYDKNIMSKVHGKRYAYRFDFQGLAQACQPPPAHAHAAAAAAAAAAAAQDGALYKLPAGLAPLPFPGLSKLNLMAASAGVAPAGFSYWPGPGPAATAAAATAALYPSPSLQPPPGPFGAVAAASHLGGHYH
Method in brief: as §1

ETV5 = ETV5 (Homo sapiens, UniProt P41161 1-510)
Method in brief: as §1

SPIC = target: T8, SPIC (Homo sapiens, UniProt Q8N5J4 1-248)
T8 sequence: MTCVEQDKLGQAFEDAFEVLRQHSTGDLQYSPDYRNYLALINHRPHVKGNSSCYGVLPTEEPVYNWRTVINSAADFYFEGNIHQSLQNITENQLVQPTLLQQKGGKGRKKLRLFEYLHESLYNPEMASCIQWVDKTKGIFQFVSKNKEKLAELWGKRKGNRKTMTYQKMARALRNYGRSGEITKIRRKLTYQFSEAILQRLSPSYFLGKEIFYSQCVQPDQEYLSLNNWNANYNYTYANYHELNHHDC
Method in brief: as §1

ELF4 = ELF4 (Homo sapiens, UniProt Q99607 1-663)
Method in brief: as §1

ELK4 = target: T9, ELK4 (Homo sapiens, UniProt P28324-2 1-405)
T9 sequence: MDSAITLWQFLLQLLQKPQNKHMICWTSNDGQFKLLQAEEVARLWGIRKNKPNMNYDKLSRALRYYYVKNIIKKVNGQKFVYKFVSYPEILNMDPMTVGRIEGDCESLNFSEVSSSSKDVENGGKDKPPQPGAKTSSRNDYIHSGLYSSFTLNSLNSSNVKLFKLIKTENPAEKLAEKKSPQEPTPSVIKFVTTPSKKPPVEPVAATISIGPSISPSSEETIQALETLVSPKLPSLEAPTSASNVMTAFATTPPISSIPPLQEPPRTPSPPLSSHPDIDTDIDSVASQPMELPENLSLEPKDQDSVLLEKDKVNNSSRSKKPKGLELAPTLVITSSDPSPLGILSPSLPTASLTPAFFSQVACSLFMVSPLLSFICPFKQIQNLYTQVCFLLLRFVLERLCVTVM
Method in brief: as §1

ETV2 = target: T10, ETV2 (Homo sapiens, UniProt O00321 1-342)
T10 sequence: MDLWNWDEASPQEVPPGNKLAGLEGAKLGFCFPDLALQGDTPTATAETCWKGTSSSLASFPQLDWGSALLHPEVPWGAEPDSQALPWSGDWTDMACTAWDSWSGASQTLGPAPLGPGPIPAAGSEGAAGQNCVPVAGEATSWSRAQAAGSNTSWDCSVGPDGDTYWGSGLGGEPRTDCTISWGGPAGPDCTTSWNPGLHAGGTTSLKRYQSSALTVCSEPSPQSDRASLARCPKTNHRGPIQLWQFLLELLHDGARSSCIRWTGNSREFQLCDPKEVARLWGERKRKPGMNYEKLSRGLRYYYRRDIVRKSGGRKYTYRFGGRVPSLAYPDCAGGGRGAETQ
Method in brief: as §1

ELF3 = target: T11, ELF3 (Homo sapiens, UniProt P78545 1-371)
T11 sequence: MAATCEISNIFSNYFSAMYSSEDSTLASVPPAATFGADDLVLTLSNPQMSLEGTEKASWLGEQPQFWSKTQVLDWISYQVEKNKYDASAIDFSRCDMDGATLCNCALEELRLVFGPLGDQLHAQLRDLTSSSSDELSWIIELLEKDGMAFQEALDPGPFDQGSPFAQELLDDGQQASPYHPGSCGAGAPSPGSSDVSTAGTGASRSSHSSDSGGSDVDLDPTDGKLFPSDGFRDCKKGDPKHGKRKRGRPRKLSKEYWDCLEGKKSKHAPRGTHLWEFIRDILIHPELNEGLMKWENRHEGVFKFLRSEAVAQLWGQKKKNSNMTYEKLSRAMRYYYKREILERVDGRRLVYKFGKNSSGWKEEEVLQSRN
Method in brief: as §1

ETV1 = ETV1 (Homo sapiens, UniProt P50549 1-477)
Method in brief: as §1

ETV5, sequence (P41161 whole entry): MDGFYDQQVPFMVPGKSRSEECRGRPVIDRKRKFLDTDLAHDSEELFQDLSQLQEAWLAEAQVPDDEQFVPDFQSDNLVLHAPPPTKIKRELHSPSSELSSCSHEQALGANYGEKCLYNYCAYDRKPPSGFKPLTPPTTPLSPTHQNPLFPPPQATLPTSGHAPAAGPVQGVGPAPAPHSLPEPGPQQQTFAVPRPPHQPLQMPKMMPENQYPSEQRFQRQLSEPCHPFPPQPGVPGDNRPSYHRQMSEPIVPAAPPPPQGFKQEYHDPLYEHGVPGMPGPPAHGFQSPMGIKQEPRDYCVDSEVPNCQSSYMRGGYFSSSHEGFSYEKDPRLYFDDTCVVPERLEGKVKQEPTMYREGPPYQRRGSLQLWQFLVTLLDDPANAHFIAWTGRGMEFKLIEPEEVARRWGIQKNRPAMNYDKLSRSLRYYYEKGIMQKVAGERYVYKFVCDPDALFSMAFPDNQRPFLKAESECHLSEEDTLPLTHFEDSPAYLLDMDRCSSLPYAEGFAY
ELF1, sequence (P32519 whole entry): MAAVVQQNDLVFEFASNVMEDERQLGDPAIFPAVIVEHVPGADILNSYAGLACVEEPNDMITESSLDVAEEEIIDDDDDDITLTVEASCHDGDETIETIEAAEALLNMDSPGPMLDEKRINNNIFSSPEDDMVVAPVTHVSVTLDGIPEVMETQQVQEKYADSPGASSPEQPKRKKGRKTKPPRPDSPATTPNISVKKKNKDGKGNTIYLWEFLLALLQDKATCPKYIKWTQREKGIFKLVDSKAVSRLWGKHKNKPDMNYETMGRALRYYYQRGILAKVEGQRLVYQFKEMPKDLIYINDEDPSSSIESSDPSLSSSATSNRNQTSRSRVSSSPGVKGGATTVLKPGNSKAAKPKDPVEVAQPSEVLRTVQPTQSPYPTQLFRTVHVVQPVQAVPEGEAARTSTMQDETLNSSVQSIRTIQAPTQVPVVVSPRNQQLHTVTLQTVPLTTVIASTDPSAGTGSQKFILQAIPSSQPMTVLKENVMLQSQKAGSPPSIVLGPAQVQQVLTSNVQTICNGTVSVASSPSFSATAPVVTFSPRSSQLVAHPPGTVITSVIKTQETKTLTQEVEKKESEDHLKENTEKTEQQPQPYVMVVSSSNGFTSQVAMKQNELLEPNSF
ETV1, sequence (P50549 whole entry): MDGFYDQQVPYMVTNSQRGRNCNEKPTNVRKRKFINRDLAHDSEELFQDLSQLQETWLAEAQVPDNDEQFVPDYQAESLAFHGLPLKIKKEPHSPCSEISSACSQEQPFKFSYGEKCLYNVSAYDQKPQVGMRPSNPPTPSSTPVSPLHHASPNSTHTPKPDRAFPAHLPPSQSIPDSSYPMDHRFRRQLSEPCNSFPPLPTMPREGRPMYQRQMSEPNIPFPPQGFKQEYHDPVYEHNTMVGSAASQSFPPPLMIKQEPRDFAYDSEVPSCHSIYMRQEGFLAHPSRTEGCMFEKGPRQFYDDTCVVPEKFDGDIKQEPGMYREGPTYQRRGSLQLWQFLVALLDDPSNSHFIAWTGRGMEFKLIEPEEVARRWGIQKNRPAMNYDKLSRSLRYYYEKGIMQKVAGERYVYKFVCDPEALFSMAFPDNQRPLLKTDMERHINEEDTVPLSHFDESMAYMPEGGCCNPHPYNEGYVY
ELF4, sequence (Q99607 whole entry): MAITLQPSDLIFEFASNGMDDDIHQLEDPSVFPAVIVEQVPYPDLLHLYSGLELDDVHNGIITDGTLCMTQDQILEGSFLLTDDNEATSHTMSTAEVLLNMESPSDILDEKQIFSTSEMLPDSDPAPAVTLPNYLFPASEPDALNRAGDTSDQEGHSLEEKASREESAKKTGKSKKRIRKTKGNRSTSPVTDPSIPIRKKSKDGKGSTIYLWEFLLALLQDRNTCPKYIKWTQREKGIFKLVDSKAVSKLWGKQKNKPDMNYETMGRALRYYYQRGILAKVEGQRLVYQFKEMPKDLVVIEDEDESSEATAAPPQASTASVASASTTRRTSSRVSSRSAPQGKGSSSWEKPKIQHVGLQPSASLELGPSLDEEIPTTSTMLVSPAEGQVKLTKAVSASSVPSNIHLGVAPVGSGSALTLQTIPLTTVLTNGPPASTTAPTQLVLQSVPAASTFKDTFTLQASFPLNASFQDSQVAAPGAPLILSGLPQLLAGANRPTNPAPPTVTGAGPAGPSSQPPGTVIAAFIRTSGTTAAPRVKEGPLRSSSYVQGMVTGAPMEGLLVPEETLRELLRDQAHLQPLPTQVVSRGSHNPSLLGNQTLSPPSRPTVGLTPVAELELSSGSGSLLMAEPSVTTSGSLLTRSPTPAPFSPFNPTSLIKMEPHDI
SPIB, sequence (Q01892 whole entry): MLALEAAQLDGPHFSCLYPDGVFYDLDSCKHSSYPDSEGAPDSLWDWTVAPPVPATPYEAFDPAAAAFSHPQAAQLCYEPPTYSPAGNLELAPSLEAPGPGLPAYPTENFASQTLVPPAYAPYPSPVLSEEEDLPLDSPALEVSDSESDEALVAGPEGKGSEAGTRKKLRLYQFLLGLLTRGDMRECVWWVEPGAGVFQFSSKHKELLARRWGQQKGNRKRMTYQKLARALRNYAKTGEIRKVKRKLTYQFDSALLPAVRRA

Sequence: GTAACA
- binding signal (FLI1): 1.24 fold enrichment (6-mer frequency, TF over GST control)
- binding signal (ELK1): 1.1 fold enrichment (6-mer frequency, TF over GST control)
- binding signal (GABPA): 1.05 fold enrichment (6-mer frequency, TF over GST control)
- binding signal (ERG): 1.06 fold enrichment (6-mer frequency, TF over GST control)
- binding signal (ELF1): 1.13 fold enrichment (6-mer frequency, TF over GST control)
- binding signal (EHF): 1.21 fold enrichment (6-mer frequency, TF over GST control)
- binding signal (SPI1): 1.12 fold enrichment (6-mer frequency, TF over GST control)
- binding signal (SPIB): 1.03 fold enrichment (6-mer frequency, TF over GST control)
- binding signal (ELK3): 1.19 fold enrichment (6-mer frequency, TF over GST control)
- binding signal (FEV): 1.14 fold enrichment (6-mer frequency, TF over GST control)
- binding signal (ETV5): 1.08 fold enrichment (6-mer frequency, TF over GST control)
- binding signal (SPIC): 1.12 fold enrichment (6-mer frequency, TF over GST control)
- binding signal (ELF4): 1.14 fold enrichment (6-mer frequency, TF over GST control)
- binding signal (ELK4): 1.12 fold enrichment (6-mer frequency, TF over GST control)
- binding signal (ETV2): 1.03 fold enrichment (6-mer frequency, TF over GST control)
- binding signal (ELF3): 1.27 fold enrichment (6-mer frequency, TF over GST control)
- binding signal (ETV1): 1.14 fold enrichment (6-mer frequency, TF over GST control)
